PubChem BioAssay (NCATS)
Inconclusive results are not listed. Where a call stands in place of a potency, no number is given. Unmarked numbers belong to inactive results. The source made the active and inactive calls. Unless noted, calls follow the shape of the dose curve; as a rule, active = well fitted curve in the direction sought with a large enough effect in the repeat runs; inconclusive = weak or mixed curves; inactive = no such curve, though single readings can be large; an effect the other way counts as inactive or inconclusive.

Experiments:
[1] = biological target: Cytochrome P450 2D6 (Homo sapiens) (UniProt P10635); test: Cytochrome P450 family 2 subfamily D member 6 (CYP2D6) small molecule antagonists: luciferase biochemical (cell-free) qHTS assay (AID 1645840); details: P450-Glo CYP2D6 enzyme, luciferin luminescence, 1 h; series mostly up to 57.4 µM; also: nearly all actives have a fitted effect of over 55% in size; also: potency is read from the fitted curve at half-maximal effect
Summary of the method: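 P450-Glo CYP2D6 system: proluciferin substrate converted by enzyme to luciferin, read by luminescence proportional to activity. Enzyme-substrate mix with compound 10 min at room temperature, then NADPH regeneration 1 h before detection reagent.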

[2] = biological target: Cytochrome P450 3A4 (Homo sapiens) (UniProt P08684); test: Cytochrome P450 family 3 subfamily A member 4 (CYP3A4) small molecule antagonists: luciferase qHTS assay (AID 1645841); details: P450-Glo CYP3A4 enzyme assay, luciferin luminescence; series mostly up to 57.4 µM; also: nearly all actives have a fitted effect of over 45% in size
Summary of the method: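 P450-Glo CYP3A4 enzyme with proluciferin substrate was preincubated with DMSO-dissolved compounds for 10 min at room temperature. NADPH regeneration solution started a 1 h reaction. Detection reagent stopped it, and luminescence was read after 20 min.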

[3] = biological target: Cytochrome P450 2C9 (Homo sapiens) (UniProt P11712); test: Cytochrome P450 family 2 subfamily C member 9 (CYP2C9) small molecule antagonists: luciferase biochemical (cell-free) qHTS assay (AID 1645842); details: P450-Glo CYP2C9 enzyme assay, luciferin luminescence; series mostly up to 57.4 µM; also: nearly all actives have a fitted effect of over 55% in size; also: potency is read from the fitted curve at half-maximal effect
Summary of the method: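 P450-Glo CYP2C9 system: proluciferin substrate with enzyme in mix containing 0.4% BSA, 10 min at room temperature, then NADPH regeneration solution added and incubated 1 h at 37C. Detection reagent stopped reaction; luminescence read after 20 min as RLU.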

[4] = A High-Content qHTS Against Drug Library for the Identification of Small Molecules that Inhibit DYT1 Early Onset Primary Dystonia-Associated Cell Pathology (AID 1645839; calls by dose curve); details: HEK293 Flp-In EGFP-delE TorsinA, punctate imaging, 48 h; series mostly up to 46.1 µM
Summary of the method: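 Induced EGFP-delE TorsinA cells are imaged after 48 h of compound treatment. Punctate fusion-protein distribution gives the %pathology value, while nuclei counts flag toxicity. Wild-type EGFP-hTOR1A cells define the normal pattern.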

[5] = Primary qHTS for inhibitors of nuclear receptor binding SET domain protein 2 (NSD2) in an isogenic RCH-ACV NSD2 p.E1099K mutant (9B) (AID 1645876; active = well fitted curve in the direction sought with a large enough effect; an effect the other way counts as inactive or inconclusive; also: nearly all actives have a fitted effect of over 70% in size); details: RCH-ACV NSD2 E1099K (9B) viability, CellTiter-Glo, 72 h; series mostly up to 44.9 µM
[6] = Primary qHTS for inhibitors of nuclear receptor binding SET domain protein 2 (NSD2) in an RCH-ACV wild type WT cells (2C) (AID 1645877; active = well fitted curve in the direction sought with a large enough effect; an effect the other way counts as inactive or inconclusive; also: nearly all actives have a fitted effect of over 70% in size); details: RCH-ACV (leukaemia line) NSD2 WT (2C) viability, CellTiter-Glo, 72 h; series mostly up to 44.9 µM
[7] = Confirmatory qHTS for small molecule stabilizers of the endoplasmic reticulum resident proteome: Secreted ER Calcium Modulated Protein (SERCaMP) assay (AID 1508628; active = well fitted curve in the direction sought with a large enough effect; an effect the other way counts as inactive or inconclusive; also: nearly all actives have a fitted effect of over 40% in size; also: potency is read from the fitted curve at half-maximal effect); details: SERCaMP secreted luciferase ER calcium/proteostasis reporter; series mostly up to 76.3 µM
Summary of the method: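 Reporter secretion upon ER calcium depletion (100 nM thapsigargin, 4 h, 37C) is measured as medium luminescence with coelenterazine, after 16 h compound pretreatment of SH-SY5Y-GLuc-SERCaMP cells; primary at three concentrations up to 38.3 uM, follow-up at 11 (up to 76.6 uM).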

[8] = Counterscreen qHTS for small molecule stabilizers of the endoplasmic reticulum resident proteome: GLuc-NoTag assay (AID 1508627; active = well fitted curve in the direction sought with a large enough effect; an effect the other way counts as inactive or inconclusive); details: Gaussia luciferase NoTag secretion counterscreen, luminescence, thapsigargin 100 nM for final 4 h; series mostly up to 76.4 µM
Excerpt: Assay Provider: Brandon K. Harvey Ph.D.
National Institute on Drug Abuse, National Institutes of Health, Baltimore, MD
Endoplasmic reticulum (ER) dysregulation is associated with human pathologies including neurodegenerative, cardiovascular, muscular, and diabetic conditions. Maintenance of ER calcium is critical for functions of the ER and its depletion can lead to loss of ER resident proteins, in a process termed exodosis. Therapeutic compounds capable of attenuating the redistribution of ER proteins under pathological conditions may slow or stop disease progression. To identify such compounds, we performed a quantitative high-throughput screen (qHTS) using the SERCaMP assay, which monitors secretion of ER resident proteins triggered by calcium depletion. […]
8; Detection; Luminescence; ViewLux imaging system […]
7; Gaussia luciferase in the medium was measured by adding 1 ul of 0.5x coelenterazine (final concentration 0.07x) prepared in Gaussia Luciferase Glow Assay Buffer (Pierce), without addition of the Cell Lysis Buffer Reagent.
8; Luminescence was measured using a ViewLux CCD imaging system (Perkin Elmer) equipped with clear filters. […]

[9] = Cell Viability qHTS for small molecule stabilizers of the endoplasmic reticulum resident proteome (AID 1508629; active = well fitted curve in the direction sought with a large enough effect; an effect the other way counts as inactive or inconclusive;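 also: human SH-SY5Y neuroblastoma cells carrying the GLuc-SERCaMP reporter; compound exposure about 46 h in total before the viability read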); details: cell viability counter-screen, 100 nM thapsigargin for final 4 h
[10] = Viability counterscreen for antagonist of constitutive androstane receptor (CAR) against the NCATS DSHEA and TCM libraries (AID 1794837; active = well fitted curve in the direction sought with a large enough effect; an effect the other way counts as inactive or inconclusive;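 also: compound exposure lasted 24 h before viability reading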); details: CAR reporter cell line viability counterscreen, qHTS; series mostly up to 40 µM
Summary of the method: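 Viability was measured by CellTiter-Fluor fluorescence (405/540 nm, 1 hr) in HepG2-CYP2B6-hCAR cells. Cells were co-treated 24 hr with 48 uM CITCO (final), antagonist mode, and test substances.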

Cytochrome P450 2C9 (Homo sapiens), sequence (P11712 whole entry, looked up): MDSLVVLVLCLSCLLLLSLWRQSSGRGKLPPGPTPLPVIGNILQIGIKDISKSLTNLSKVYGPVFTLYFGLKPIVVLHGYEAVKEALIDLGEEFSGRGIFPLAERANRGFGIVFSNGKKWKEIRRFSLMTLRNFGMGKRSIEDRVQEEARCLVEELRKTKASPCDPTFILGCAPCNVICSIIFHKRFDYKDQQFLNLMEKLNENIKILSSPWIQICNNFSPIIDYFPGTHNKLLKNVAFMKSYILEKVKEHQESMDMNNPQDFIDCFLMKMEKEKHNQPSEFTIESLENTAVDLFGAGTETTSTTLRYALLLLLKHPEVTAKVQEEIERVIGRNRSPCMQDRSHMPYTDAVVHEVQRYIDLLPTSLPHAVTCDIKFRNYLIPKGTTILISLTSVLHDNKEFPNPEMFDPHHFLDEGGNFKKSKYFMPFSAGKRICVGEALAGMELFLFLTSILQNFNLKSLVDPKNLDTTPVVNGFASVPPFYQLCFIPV
Cytochrome P450 2D6 (Homo sapiens), sequence (P10635 whole entry, looked up): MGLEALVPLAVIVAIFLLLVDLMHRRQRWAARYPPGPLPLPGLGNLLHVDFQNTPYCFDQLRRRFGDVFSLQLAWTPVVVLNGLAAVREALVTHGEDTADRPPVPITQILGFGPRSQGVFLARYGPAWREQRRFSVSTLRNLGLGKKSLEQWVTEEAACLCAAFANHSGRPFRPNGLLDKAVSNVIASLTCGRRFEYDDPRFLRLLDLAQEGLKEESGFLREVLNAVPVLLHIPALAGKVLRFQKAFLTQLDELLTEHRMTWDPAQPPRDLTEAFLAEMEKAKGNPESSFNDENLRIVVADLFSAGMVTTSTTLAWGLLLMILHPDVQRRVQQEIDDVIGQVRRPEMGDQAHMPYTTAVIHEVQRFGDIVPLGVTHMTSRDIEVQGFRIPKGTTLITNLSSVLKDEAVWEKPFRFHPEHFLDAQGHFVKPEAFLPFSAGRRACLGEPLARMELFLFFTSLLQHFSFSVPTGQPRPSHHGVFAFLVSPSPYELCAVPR
Cytochrome P450 3A4 (Homo sapiens), sequence (P08684 whole entry, looked up): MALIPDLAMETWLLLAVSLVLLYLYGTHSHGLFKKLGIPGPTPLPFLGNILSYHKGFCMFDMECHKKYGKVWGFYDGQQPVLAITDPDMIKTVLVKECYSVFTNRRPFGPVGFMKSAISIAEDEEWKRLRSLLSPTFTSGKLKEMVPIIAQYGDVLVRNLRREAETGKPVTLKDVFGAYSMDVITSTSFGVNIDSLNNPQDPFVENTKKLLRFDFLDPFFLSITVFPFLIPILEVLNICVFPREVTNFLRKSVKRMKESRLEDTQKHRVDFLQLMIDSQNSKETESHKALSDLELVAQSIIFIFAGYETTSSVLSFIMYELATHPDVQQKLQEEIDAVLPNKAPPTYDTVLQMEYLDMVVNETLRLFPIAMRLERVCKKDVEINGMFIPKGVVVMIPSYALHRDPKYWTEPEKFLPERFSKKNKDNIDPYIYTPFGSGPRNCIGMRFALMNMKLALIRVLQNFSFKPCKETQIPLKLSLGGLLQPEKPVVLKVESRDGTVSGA

For `C=CC1=C(C(=O)O)N2C(=O)[C@@H](NC(=O)/C(=N\O)c3csc(N)n3)[C@H]2SC1` (stereo in doubt), the Potency [1] was “inactive”, the outcome [2] was “inactive” and the Potency [3] was “inactive”.
In the case of `O=C(O)CCC(=O)c1ccc(-c2ccccc2)cc1`, the outcome [4] is reported as “inactive”, the Potency [3] is reported as “inactive” and the Potency [5] is reported as “inactive”. For the same compound, the Potency [6] was “inactive”.
With `CO/N=C(\C(=O)N[C@@H]1C(=O)N2C(C(=O)O)=C(C[N+]3(C)CCCC3)CS[C@H]12)c1csc(N)n1` the Potency [1] was “inactive” and the Potency [3] was “inactive”.
With `O=P(O)(O)OP(=O)(O)O` the Potency [1] was “inactive”.
With `CCN(CC)CCOCCOC(=O)C(CC)(CC)c1ccccc1` the Potency [1] was 3.01 µM (active).
In the case of `CN1C(=O)OC(C)(C)C1=O`, the Potency [1] is reported as “inactive”.
With `CCCCC(O)c1ccccc1` (stereo not given) the Potency [1] was “inactive”.
With `CCCOc1cc(N)ccc1C(=O)OCCN(CC)CC` the Potency [1] was 3.38 µM (active).
With `CCN1C(=O)NC(c2ccccc2)C1=O` (stereo not given) the Potency [1] was “inactive”.
In the case of `O=S(=O)(O)CC(S)CS` (stereo not given), the Potency [1] is reported as “inactive”.
In the case of `N=C(N)n1cccn1`, the Potency [1] is reported as “inactive”, the outcome [2] is reported as “inactive” and the Potency [3] is reported as “inactive”.
For `CN(C)c1ccc(C(=C2C=CC(=[N+](C)C)C=C2)c2c(O)c(S(=O)(=O)[O-])cc3cc(S(=O)(=O)O)ccc23)cc1`, the Potency [1] was 15.1 µM (active).
With `CC(=O)Oc1cccc2c1C(=O)c1c(OC(C)=O)cc(C(=O)O)cc1C2=O` the outcome [4] was “inactive”, the Potency [3] was “inactive” and the Potency [5] was “inactive”. For the same compound, the Potency [6] was “inactive”.
In the case of `CC(=O)Oc1cc(C(F)(F)F)ccc1C(=O)O`, the Potency [1] is reported as “inactive” and the outcome [2] is reported as “inactive”.
With `C[C@H](O)CN(C)C` the Potency [1] was “inactive” and the Potency [3] was “inactive”.
For `CCOC(C)OCC`, the Potency [1] was “inactive” and the Potency [3] was “inactive”.
For `FCOC(C(F)(F)F)C(F)(F)F`, the Potency [1] was “inactive” and the Potency [3] was “inactive”.
In the case of `CCC(Cc1c(I)cc(I)c(O)c1I)C(=O)O` (stereo not given), the Potency [1] is reported as “inactive” and the Potency [3] is reported as 10.7 µM (active).
In the case of `Cc1cc(-c2ccc(N=Nc3ccc4c(S(=O)(=O)O)cc(S(=O)(=O)O)c(N)c4c3O)c(C)c2)ccc1N=Nc1ccc2c(S(=O)(=O)O)cc(S(=O)(=O)O)c(N)c2c1O`, the Potency [7] is reported as 31.6 µM (active).
In the case of `CCCCCCCCCCCCCCCCCC[N+](C)(C)CCC[Si](OC)(OC)OC`, the Potency [1] is reported as 15.1 µM (active) and the Potency [3] is reported as “inactive”.
With `COc1ccc2nc(NC(=O)Nc3ccccc3)sc2c1` the outcome [4] was “inactive”, the Potency [1] was “inactive” and the Potency [3] was 13.8 µM (active).
For `CN(C)CCCSc1ccccc1NC(=O)/C=C/c1ccccc1`, the outcome [4] was “inactive”, the Potency [1] was 0.347 µM (active) and the Potency [3] was “inactive”. The Potency [5] was “inactive” and the Potency [6] was “inactive”.
In the case of `O=C1c2ccccc2C(=O)c2c1ccc(O)c2O`, the outcome [4] is reported as “inactive”.
For `NC(=S)N=Nc1ccc(NN=C(N)N)cc1`, the Potency [1] was 10.7 µM (active), the outcome [2] was “inactive” and the Potency [3] was 15.1 µM (active).
With `CCN(CC)C(=O)c1cccnc1` the Potency [1] was “inactive” and the Potency [3] was “inactive”.
For `O=C(OCc1ccccc1)c1ccc(O)cc1`, the outcome [4] was “inactive”.
In the case of `C[C@@](Cc1ccc(O)c(O)c1)(NN)C(=O)O`, the outcome [8] is reported as “inactive”, the Potency [7] is reported as “inactive” and the max response [9] is reported as -4.61%. The Potency [1] was “inactive”.
In the case of `CC(CC=O)CCCC(C)(C)O` (stereo not given), the Potency [1] is reported as “inactive”.
With `O=C(OCc1ccccc1)c1cccnc1` the Potency [1] was “inactive”.
In the case of `CC(C)=CCC/C(C)=C/CC/C(C)=C/CC/C=C(\C)CC/C=C(\C)CCC=C(C)C`, the Potency [1] is reported as “inactive”.
For `Cc1ncc(C[n+]2csc(CCO)c2C)c(N)n1`, the Potency [1] was “inactive”, the outcome [2] was “inactive” and the Potency [3] was “inactive”. The outcome [10] was “inactive”.
For `CCC(O)c1ccccc1` (stereo not given), the Potency [1] was “inactive” and the Potency [3] was “inactive”.
For `CCOc1ccc(S(=O)(=O)O)c2cccnc12`, the Potency [1] was “inactive” and the Potency [3] was “inactive”.
For `C=CCCCCCCCCC(=O)OC`, the Potency [1] was “inactive” and the Potency [3] was “inactive”.
In the case of `COC(=O)[C@@H](N)CS`, the Potency [1] is reported as “inactive” and the Potency [3] is reported as 9.52 µM (active).
For `c1ccc2ccccc2c1`, the Potency [1] was “inactive” and the Potency [3] was “inactive”.
For `CC[C@H]1OC(=O)C[C@@H](O)[C@H](C)[C@@H](O[C@@H]2O[C@H](C)[C@@H](O[C@H]3C[C@@](C)(O)[C@@H](O)[C@H](C)O3)[C@H](N(C)C)[C@H]2O)[C@@H](CC=O)C[C@@H](C)C(=O)/C=C/C(C)=C/[C@@H]1CO[C@@H]1O[C@H](C)[C@@H](O)[C@@H](OC)[C@H]1OC`, the Potency [1] was “inactive” and the Potency [3] was “inactive”.
In the case of `FC(F)OC(Cl)C(F)(F)F` (stereo not given), the Potency [1] is reported as “inactive” and the Potency [3] is reported as “inactive”.
In the case of `CN1c2c(nc(N)[nH]c2=O)NCC1CNc1ccc(C(=O)NC(CCC(=O)O)C(=O)O)cc1` (stereo not given), the Potency [1] is reported as “inactive” and the Potency [3] is reported as “inactive”.
In the case of `COC(=O)c1ccccc1O`, the Potency [1] is reported as “inactive” and the Potency [3] is reported as “inactive”.
In the case of `COC(=O)CCC[N+](C)(C)C`, the Potency [1] is reported as “inactive” and the Potency [3] is reported as “inactive”.
For `CCCC(=O)O`, the Potency [1] was “inactive” and the Potency [3] was “inactive”.
With `C/C=C/C=C/C(=O)O` the Potency [1] was “inactive” and the Potency [3] was “inactive”.
With `CCOC(=O)C1=C(COCCN)NC(C)=C(C(=O)OC)C1c1ccccc1Cl` (stereo not given) the Potency [1] was 16.9 µM (active) and the Potency [3] was 2.68 µM (active).
For `c1ccc(-n2cnnn2)cc1`, the Potency [1] was “inactive” and the Potency [3] was “inactive”.
With `NC(=O)OCC(O)COc1ccc(Cl)cc1` (stereo not given) the Potency [1] was “inactive” and the Potency [3] was “inactive”.
With `O=C1CCC(=O)N1CO` the Potency [1] was “inactive” and the Potency [3] was “inactive”.
